Percent Effect data for 52 molecules are collected here from ChEMBL document CHEMBL3988442, “University of Dundee, Small-Polar-MMV Screening Library” (2021).

Test [1] deals with T1, Aspartate--tRNA(Asp/Asn) ligase (Mycobacterium tuberculosis (strain ATCC 25618 / H37Rv)) (UniProt P9WFW3).
T1 sequence (whole entry): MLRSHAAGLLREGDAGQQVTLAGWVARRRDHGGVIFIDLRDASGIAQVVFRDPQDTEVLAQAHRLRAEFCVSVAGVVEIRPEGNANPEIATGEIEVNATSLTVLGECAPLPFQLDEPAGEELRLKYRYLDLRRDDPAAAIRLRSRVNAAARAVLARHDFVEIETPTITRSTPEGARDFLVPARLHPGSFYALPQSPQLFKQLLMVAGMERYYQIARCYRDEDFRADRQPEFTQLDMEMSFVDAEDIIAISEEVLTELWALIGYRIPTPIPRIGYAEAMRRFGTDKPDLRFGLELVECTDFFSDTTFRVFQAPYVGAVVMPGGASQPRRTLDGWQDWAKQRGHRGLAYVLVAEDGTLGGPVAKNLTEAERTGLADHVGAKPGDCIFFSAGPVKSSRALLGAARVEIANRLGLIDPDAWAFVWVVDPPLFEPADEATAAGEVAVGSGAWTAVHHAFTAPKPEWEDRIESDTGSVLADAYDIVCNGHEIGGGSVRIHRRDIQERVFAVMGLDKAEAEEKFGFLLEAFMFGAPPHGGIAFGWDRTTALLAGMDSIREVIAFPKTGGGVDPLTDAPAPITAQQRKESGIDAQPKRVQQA
In words: Assay for Asp RNA synthetase-1 from Mycobacterium tuberculosis. It counts as functional. Also on record: scale not given: direction of the effect not stated beside the values. The following applies: 30 µM.

Test [2] has as its target Shiga toxin 2 (Escherichia coli O157:H7) (UniProt P09385+P09386). In words: E. coli 0.157:H7 Shiga Toxin SOP - stx2 screening assay. The arrangement: scale not given: direction of the effect not stated beside the values. The following applies: 30 µM. The test is classed as functional.

On to `Cn1ccc(C(=O)NC2CCC23CCN(C(=O)N2CCCC2)CC3)c1` (centres undefined), for which the Percent Effect in test [1] was -3.32%; in test [2] it was -4.99%.
As to `COc1ncc(C2CC(=O)NCc3nc4ccccn4c32)cn1` (centres undefined), the Percent Effect in test [1] was -1.4%; in test [2], 15%.
On to `CC(CN1CCOCC1)NCC1CCN(c2cnn(C)c(=O)c2)CC1` (centres undefined), for which the Percent Effect was 2.84% in test [1] and -6.71% in test [2].
For `Cc1cc(NC(=O)CN(C)C2CCCN(c3cccnn3)C2)n(C)n1` (centres undefined), in that order: 5.7% and 30.1%.
For `CCC1CN(CC(=O)N2CCC2)CCN1CCOC` (centres undefined), in that order: 7.2% and 9.62%.
For the molecule `CN(C)S(=O)(=O)N1CCC(Oc2ccc(C#N)cc2)CC1`, the Percent Effect in test [1] is 0.641%; in test [2] it was -1.14%.
`CN(C)S(=O)(=O)N1CCN(c2ccnc(N3CCCC3)n2)CC1`: the Percent Effect in test [1] is -2.66%; in test [2], -41.2%.
With `CC(Cn1cccn1)NC(=O)N(C)Cc1ccc(Cl)s1` (centres undefined), the figures for the Percent Effect in test [1] and in test [2] were -7.31% and -6.54%, respectively.
For the molecule `CC(C)N(Cc1cccc(F)c1)Cc1nc2c(cnn2C)c(=O)[nH]1`, the Percent Effect in test [1] was -5.3%; in test [2], -0.112%.
For `CNc1nc(CNC(=O)Nc2cccc(-c3nnco3)c2)cs1`, the Percent Effect in test [1] is 2.65%; in test [2] it was -22.3%.
For the molecule `Cc1ccc(C(=O)N2CCN(C(=O)NC(C)Cn3ccnc3)CC2)o1` (centres undefined), the Percent Effect in test [1] was -1.92%; in test [2] it was 17.6%.
With `CCN(CC)c1ccc(NS(=O)(=O)c2cncc(F)c2)cn1`, the Percent Effect in test [1] is 1.66%; in test [2] it was -27.3%.
As for `CC(C)NC(=O)Nc1ccc(CNCc2cccc(C#N)c2)cc1`, the Percent Effect in test [1] was 0.232%; in test [2] it was -108%.
For `COCc1cn([C@@H]2c3ccccc3C3(CCNCC3)[C@H]2O)nn1`, the Percent Effect in test [1] came to 3.45%; in test [2], 8.95%.
For the molecule `NC(=O)Cc1ccc(NC(=O)C2CCOCC2)cc1`, the Percent Effect in test [1] is 1.11%; in test [2], 20.8%.
As for `CN(C)CC1CN(Cc2nnc(-c3ccccc3Cl)o2)CCO1` (centres undefined), the values for the Percent Effect in test [1] and in test [2] were -1.66% and -41.7%, respectively.
With `O=C(CC1CC1)N1C[C@@H]2CCN(c3cnccn3)C[C@@H]2C1`, the values for the Percent Effect in test [1] and in test [2] were -5.94% and -0.992%, respectively.
With `CCn1cnnc1CNC(=O)N1CCOCC1`, the Percent Effect was -11.7% in test [1] and 7.05% in test [2].
On to `O=C(NCCS(=O)(=O)N1CCc2ccccc21)c1c(O)cc(F)cc1F`, for which the results for the Percent Effect in test [1] and in test [2] were -2.88% and 23%, respectively.
On to `COc1cccn(CC(=O)N(C)Cc2ccoc2)c1=O`, for which the Percent Effect in test [1] was -1.64%; in test [2], 5.29%.
For `CCN(CCn1cccn1)Cc1nc(-c2ccccc2F)oc1C`, in that order: -0.808% and -3.06%.
Take `COc1cc(CNCCc2nc(C)cs2)cc2c1OCCO2`: the Percent Effect was -4.99% in test [1] and 14.4% in test [2].
Turning to `CN(C)C(=O)CN1CCCC2(CCN(c3ccsc3)C2=O)C1` (centres undefined), the figures for the Percent Effect in test [1] and in test [2] were 2.4% and -21.7%, respectively.
For the molecule `Cc1cnn(CC2CN(CC(=O)N(C)Cc3cccs3)CCO2)c1` (centres undefined), the values for the Percent Effect in test [1] and in test [2] were -5.6% and -8.69%, respectively.
Turning to `CCCNCC1(O)CCCN(Cc2cccc(C)c2)C1=O` (centres undefined), the Percent Effect is -0.345% in test [1] and 0.574% in test [2].
Taken in the same sequence, the figures for `O=C(NCC1CCN(C(=O)c2ccoc2)CC1)c1ccccc1Br` were -6.27% and 3.64%.
In the case of `O=C(NCCC1CCCO1)c1ccccc1N1CCOCC1` (centres undefined), the Percent Effect was -8.37% in test [1] and -3.88% in test [2].
Consider `Cc1cc(C(=O)NC2CCc3nc(C)cn3C2)[nH]n1` (centres undefined), for which the Percent Effect was -3.72% in test [1] and -2.92% in test [2].
In the case of `N#Cc1cc(NC(=O)c2ccccc2)ccc1N1CCC(O)CC1`, the Percent Effect in test [1] was -1.51%; in test [2], -18.7%.
`CC(C)n1c(=O)nc2n1C(=O)N(c1ccc(F)cc1)C2`: the Percent Effect was 2.49% in test [1] and 2.99% in test [2].
In the case of `Cc1noc([C@@]23CCO[C@@H]2CCN(C(=O)C2CCOCC2)C3)n1`, the Percent Effect in test [1] is 0.117%; in test [2], -4.33%.
`Cc1cc2c(cc1C)C(NCc1nnc3n1CCCCC3)CCCO2` (centres undefined): the Percent Effect in test [1] was 0.212%; in test [2], -2.95%.
Turning to `O=C(NCC1CCOC1)c1csc(-c2cccc(Cl)c2)n1` (centres undefined), the Percent Effect worked out at 0.759% in test [1] and 5.81% in test [2].
For `Cn1cc(-c2cnc(N3CCOCC3)nc2)cc1C(=O)NCCO`, the values for the Percent Effect in test [1] and in test [2] were 8.57% and -9.13%, respectively.
As for `N#Cc1ccnc(N2CCN(C(=O)Cc3ccc4c(c3)CCO4)CC2)c1`, the Percent Effect came to 0.144% in test [1] and 6.14% in test [2].
Consider `Cc1ncsc1C(=O)NCCn1nc2ccccn2c1=O`, for which the figures for the Percent Effect in test [1] and in test [2] were -1.86% and 15%, respectively.
With `c1cc2nccc(CC3CCCN(Cc4ncc[nH]4)CC3)c2cn1` (centres undefined), the Percent Effect in test [1] was 5.02%; in test [2], -54.1%.
In the case of `Cc1cc(NC(=O)CCc2ccsc2)n(C)n1`, the Percent Effect is 1.87% in test [1] and -17.7% in test [2].
With `O=C(NCC1CC1)Nc1cnc2cc(Cl)ccc2c1O`, the values for the Percent Effect in test [1] and in test [2] were -0.223% and -0.695%, respectively.
Taken in the same sequence, the figures for `CC(O)CN1CCN(Cc2cccc(C(=O)N(C)C)c2)CC1` (centres undefined) were -6.5% and -1.9%.
For the molecule `O=C(NCCn1nc2ccccn2c1=O)c1cccc2[nH]ncc12`, the results for the Percent Effect in test [1] and in test [2] were -0.633% and -25.7%, respectively.
Taken in the same sequence, the figures for `Cc1nc(CN2C(=O)CC[C@H]3[C@@H]2CCN3C(=O)c2ccsc2)cs1` were -4.11% and -2.73%.
`O=C1OCCN1CCc1nc(-c2cc3c4c(c2)CC(=O)N4CCC3)cs1`: the Percent Effect was determined as 1.61% in test [1] and 9.08% in test [2].
Regarding `CC(C)Oc1ncccc1CNC(=O)N1CCC(C(N)=O)C1` (centres undefined), the Percent Effect in test [1] is -4.37%; in test [2] it was 30.9%.
With `c1ccc2sc(CN3CCOC(Cn4cccn4)C3)nc2c1` (centres undefined), the Percent Effect in test [1] was -0.285%; in test [2], 27.3%.
`O=C(CN1CCCC(O)C1)NC(=O)NCc1cccs1` (centres undefined): the Percent Effect is -0.0898% in test [1] and -13.2% in test [2].
Take `COc1ccc(C(O)CNC(=O)NCc2csc(C)n2)cc1` (centres undefined): the Percent Effect in test [1] was -1.2%; in test [2] it was -23.7%.
On to `Cc1ncc(CN(C)C2CCCN(Cc3noc(C4CC4)n3)C2)s1` (centres undefined), for which the Percent Effect in test [1] was -2.9%; in test [2], 11.1%.
With `CC(C)CC1SCC(=O)Nc2c1cnn2-c1ccc(F)cc1` (centres undefined), the Percent Effect was -3.46% in test [1] and 0.343% in test [2].
For `Cc1cnn(CC2CCCN2C(=O)CCCc2nc(C)no2)c1` (centres undefined), in that order: -0.389% and -14.7%.
For the molecule `Fc1cnc(N2CCOC3(CCN(Cc4ccsc4)CC3)C2)nc1`, the Percent Effect is 14.1% in test [1] and -18% in test [2].
For `CNC(=O)CSc1nc2c(cnn2Cc2ccc(F)cc2)c(=O)[nH]1`, in that order: -1.18% and -8.43%.
